The supplement of paper PMC10477191
± gives the standard deviation of the averaged measurements.

System: Drosophila virilis antennal basiconic sensillum AB3
Experiment: odor-evoked OSN spike response (post minus pre-stimulus); higher = stronger neuronal excitation
Conditions: odor dilution: 10^-4
Description: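 Single sensillum recordings from antennal basiconic sensilla of D. virilis. A 500 ms pulse of odorant (10^-4 in mineral oil or DMSO) was delivered; the response is the change in spike frequency between the 1 s pre- and post-stimulus windows (spikes/s).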

Row | SMILES | odor-evoked OSN spike response [spikes/s]
1 | CC(C)=O [acetone] | 92.2 ± 20
